# Source: paper PMC7862700, “An all-to-all approach to the identification of sequence-specific readers for epigenetic DNA modifications on cytosine”
# What was measured:
# Assay in all cases: DAPPL (digital affinity profiling via proximity ligation, sequencing); 10 mM Tris-HCl pH 7.5, 50 mM NaCl, 1 mM DTT, 4% glycerol, room temperature, 30 min; GST-TFs on glutathione beads, 16-mer random dsDNA library, 0.1% formaldehyde crosslink after washing; high values mean tight binding
# FLI1 = molecular target: T1, FLI1 (Homo sapiens, UniProt Q01543 1-452); conditions: protein: recombinant; tags: N-terminal GST; dsDNA, one strand shown
# T1 sequence: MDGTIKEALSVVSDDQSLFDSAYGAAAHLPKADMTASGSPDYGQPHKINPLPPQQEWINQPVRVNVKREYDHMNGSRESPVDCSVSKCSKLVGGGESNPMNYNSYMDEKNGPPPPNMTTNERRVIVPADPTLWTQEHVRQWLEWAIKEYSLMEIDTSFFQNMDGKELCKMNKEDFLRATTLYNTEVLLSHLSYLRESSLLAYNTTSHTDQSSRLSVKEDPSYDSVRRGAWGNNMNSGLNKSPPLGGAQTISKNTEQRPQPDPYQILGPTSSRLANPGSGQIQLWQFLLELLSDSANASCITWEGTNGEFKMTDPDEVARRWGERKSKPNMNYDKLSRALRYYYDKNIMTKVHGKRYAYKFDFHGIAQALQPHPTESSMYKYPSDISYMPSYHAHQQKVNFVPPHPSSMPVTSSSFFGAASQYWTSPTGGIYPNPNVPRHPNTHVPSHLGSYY
# Outline: (§1)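 Pools were built from human transcription factors expressed in yeast as GST fusions, captured on glutathione beads and DNA-barcoded, along with a tag-only sample. Incubation with 200 nmole of a 16-mer random double-stranded DNA library lasted 30 min at room temperature in Tris/NaCl/DTT/glycerol buffer, and was followed by washing, 0.1% formaldehyde crosslinking, proximity ligation, PCR amplification and Illumina NextSeq500 sequencing. Binding signal is the quotient of each hexamer's read frequency for a factor and its frequency for the tag-only sample.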
# ELK1 = molecular target: T2, ELK1 (Homo sapiens, UniProt P19419 1-428); conditions: protein: recombinant; tags: N-terminal GST; dsDNA, one strand shown
# T2 sequence: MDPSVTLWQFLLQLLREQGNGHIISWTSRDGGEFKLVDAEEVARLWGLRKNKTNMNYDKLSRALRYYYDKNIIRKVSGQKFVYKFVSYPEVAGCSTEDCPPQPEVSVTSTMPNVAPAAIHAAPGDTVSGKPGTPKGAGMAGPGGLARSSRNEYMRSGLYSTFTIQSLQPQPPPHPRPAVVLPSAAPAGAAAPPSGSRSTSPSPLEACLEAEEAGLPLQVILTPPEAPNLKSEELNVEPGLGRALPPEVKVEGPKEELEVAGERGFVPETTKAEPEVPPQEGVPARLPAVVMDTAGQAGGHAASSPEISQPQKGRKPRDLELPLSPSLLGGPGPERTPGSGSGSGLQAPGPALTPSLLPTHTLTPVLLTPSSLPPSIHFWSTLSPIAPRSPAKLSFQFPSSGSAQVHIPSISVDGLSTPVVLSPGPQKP
# Outline: as §1
# GABPA = molecular target: T3, GABPA (Homo sapiens, UniProt Q06546 1-454); conditions: protein: recombinant; tags: N-terminal GST; dsDNA, one strand shown
# T3 sequence: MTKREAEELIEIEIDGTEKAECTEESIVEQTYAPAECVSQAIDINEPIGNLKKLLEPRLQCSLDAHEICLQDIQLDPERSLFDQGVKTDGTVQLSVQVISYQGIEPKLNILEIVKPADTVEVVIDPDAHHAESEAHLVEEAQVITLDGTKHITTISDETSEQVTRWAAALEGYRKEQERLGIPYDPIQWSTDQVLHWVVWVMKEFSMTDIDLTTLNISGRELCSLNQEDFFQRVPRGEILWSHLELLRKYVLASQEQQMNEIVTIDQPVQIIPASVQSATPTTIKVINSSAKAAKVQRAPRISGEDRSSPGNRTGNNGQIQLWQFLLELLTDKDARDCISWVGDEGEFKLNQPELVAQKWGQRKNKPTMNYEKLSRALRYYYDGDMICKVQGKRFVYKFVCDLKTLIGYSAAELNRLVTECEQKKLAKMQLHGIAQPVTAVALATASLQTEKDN
# Outline: as §1
# ELF1 = ELF1 (Homo sapiens, UniProt P32519 1-619); conditions: protein: recombinant; tags: N-terminal GST; dsDNA, one strand shown
# Chain of ELF1 (P32519 whole entry): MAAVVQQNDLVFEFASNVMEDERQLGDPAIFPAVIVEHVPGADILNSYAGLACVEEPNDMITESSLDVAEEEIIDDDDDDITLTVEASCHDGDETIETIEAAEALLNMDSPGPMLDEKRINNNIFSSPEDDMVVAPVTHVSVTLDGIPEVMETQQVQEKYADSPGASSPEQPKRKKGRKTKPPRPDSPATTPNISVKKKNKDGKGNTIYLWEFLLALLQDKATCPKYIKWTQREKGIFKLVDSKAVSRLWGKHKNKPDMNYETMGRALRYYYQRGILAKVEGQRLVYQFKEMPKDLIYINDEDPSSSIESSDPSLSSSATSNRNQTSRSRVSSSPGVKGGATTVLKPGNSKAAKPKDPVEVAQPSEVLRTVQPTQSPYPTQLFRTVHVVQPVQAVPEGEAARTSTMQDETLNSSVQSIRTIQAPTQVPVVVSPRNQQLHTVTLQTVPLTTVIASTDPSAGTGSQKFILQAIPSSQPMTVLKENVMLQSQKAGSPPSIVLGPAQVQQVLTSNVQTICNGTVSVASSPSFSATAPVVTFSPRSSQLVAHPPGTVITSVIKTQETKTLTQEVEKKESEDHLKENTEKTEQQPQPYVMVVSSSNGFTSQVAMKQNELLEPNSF
# Outline: as §1
# EHF = molecular target: T4, EHF (Homo sapiens, UniProt Q9NZC4 1-300); conditions: protein: recombinant; tags: N-terminal GST; dsDNA, one strand shown
# T4 sequence: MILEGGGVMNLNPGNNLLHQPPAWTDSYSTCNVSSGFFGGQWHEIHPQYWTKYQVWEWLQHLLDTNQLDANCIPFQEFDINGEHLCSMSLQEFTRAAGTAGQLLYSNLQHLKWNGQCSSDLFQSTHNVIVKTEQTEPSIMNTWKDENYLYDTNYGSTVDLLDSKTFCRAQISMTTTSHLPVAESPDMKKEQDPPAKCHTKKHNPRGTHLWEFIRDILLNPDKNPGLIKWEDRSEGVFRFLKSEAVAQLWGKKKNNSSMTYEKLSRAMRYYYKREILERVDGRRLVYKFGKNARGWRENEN
# Outline: as §1
# ELK3 = molecular target: T5, ELK3 (Homo sapiens, UniProt P41970 1-407); conditions: protein: recombinant; tags: N-terminal GST; dsDNA, one strand shown
# T5 sequence: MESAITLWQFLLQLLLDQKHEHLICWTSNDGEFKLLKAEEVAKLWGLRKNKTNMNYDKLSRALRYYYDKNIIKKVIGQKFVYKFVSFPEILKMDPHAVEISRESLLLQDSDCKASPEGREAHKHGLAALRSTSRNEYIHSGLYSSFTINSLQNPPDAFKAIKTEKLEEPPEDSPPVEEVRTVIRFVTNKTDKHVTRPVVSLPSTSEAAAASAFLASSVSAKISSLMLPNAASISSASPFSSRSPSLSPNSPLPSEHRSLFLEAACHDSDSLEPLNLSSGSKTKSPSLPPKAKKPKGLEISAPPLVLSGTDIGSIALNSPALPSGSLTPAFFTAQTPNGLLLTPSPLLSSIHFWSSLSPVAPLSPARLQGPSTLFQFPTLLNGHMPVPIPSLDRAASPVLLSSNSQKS
# Outline: as §1
# FEV = molecular target: T6, FEV (Homo sapiens, UniProt Q99581 1-238); conditions: protein: recombinant; tags: N-terminal GST; dsDNA, one strand shown
# T6 sequence: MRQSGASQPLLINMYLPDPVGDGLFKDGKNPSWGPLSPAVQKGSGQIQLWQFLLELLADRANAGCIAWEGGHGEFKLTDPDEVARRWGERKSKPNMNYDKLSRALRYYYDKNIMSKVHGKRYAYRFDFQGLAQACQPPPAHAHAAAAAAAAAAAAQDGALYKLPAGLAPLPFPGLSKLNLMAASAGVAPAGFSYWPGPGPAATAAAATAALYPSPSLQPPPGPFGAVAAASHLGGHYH
# Outline: as §1
# ETV5 = ETV5 (Homo sapiens, UniProt P41161 1-510); conditions: protein: recombinant; tags: N-terminal GST; dsDNA, one strand shown
# Chain of ETV5 (P41161 whole entry): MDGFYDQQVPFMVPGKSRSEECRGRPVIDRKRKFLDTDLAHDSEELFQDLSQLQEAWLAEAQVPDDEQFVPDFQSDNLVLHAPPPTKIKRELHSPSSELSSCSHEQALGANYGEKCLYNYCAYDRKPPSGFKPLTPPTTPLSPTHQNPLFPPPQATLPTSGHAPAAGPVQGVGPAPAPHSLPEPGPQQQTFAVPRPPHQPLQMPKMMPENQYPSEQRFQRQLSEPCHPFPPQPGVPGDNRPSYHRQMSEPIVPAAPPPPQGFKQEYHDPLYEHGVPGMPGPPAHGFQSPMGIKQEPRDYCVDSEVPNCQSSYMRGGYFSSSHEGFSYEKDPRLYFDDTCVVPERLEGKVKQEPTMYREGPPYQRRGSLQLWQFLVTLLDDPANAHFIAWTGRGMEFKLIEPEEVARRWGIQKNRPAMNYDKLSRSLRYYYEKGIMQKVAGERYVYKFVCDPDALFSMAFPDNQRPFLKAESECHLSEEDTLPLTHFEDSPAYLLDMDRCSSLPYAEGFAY
# Outline: as §1
# HSF1 = HSF1 (Homo sapiens, UniProt Q00613 1-529); conditions: protein: recombinant; tags: N-terminal GST; chain copies: 3; dsDNA, one strand shown
# Chain of HSF1 (Q00613 whole entry): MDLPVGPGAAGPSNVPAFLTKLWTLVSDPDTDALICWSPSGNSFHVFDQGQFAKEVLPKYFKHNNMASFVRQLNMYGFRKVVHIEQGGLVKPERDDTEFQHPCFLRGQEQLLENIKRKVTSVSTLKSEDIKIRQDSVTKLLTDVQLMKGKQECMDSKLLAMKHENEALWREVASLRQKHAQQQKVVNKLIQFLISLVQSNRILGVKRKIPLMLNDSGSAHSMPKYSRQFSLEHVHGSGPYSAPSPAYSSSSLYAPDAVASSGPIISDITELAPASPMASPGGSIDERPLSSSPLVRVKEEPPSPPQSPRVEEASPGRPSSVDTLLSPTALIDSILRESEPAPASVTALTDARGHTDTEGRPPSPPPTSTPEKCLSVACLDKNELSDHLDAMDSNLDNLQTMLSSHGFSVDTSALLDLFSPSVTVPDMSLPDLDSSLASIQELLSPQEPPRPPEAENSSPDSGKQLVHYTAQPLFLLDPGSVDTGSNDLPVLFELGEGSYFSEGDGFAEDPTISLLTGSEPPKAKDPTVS
# Outline: as §1
# SPIC = molecular target: T7, SPIC (Homo sapiens, UniProt Q8N5J4 1-248); conditions: protein: recombinant; tags: N-terminal GST; dsDNA, one strand shown
# T7 sequence: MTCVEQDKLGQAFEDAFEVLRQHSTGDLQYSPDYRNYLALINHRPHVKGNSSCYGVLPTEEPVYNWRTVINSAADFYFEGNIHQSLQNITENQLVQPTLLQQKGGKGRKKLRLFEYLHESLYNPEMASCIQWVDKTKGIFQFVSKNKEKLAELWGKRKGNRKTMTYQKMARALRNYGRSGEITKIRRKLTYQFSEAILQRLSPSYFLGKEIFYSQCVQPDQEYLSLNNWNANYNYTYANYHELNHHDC
# Outline: as §1
# ELF4 = ELF4 (Homo sapiens, UniProt Q99607 1-663); conditions: protein: recombinant; tags: N-terminal GST; dsDNA, one strand shown
# Chain of ELF4 (Q99607 whole entry): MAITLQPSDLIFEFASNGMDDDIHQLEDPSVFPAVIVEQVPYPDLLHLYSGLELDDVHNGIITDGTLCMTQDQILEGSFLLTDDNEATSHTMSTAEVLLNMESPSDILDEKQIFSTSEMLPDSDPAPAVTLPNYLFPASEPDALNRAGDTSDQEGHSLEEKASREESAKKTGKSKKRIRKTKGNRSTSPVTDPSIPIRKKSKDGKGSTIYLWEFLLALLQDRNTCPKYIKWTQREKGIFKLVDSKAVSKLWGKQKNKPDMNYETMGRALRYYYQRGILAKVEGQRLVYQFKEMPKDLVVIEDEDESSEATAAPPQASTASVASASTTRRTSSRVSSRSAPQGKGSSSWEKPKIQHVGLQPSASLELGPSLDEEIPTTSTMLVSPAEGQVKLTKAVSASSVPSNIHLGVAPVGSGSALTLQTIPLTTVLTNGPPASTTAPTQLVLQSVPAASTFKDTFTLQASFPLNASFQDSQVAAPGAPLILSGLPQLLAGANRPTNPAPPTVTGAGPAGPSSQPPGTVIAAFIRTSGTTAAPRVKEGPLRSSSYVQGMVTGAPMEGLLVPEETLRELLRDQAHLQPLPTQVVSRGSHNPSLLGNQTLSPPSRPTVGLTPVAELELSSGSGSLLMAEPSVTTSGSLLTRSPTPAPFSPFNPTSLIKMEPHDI
# Outline: as §1
# ELK4 = molecular target: T8, ELK4 (Homo sapiens, UniProt P28324-2 1-405); conditions: protein: recombinant; tags: N-terminal GST; dsDNA, one strand shown
# T8 sequence: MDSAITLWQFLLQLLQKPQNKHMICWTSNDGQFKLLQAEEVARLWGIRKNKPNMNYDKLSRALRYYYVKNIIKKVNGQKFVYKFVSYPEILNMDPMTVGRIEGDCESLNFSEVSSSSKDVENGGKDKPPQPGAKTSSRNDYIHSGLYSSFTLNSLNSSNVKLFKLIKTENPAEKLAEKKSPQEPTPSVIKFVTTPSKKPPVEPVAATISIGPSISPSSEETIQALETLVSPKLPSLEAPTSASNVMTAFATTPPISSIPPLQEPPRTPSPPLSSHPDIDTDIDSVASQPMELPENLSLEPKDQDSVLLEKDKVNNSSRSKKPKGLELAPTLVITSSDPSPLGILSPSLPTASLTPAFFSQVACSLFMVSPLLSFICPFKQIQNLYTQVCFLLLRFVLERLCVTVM
# Outline: as §1
# ETV2 = molecular target: T9, ETV2 (Homo sapiens, UniProt O00321 1-342); conditions: protein: recombinant; tags: N-terminal GST; dsDNA, one strand shown
# T9 sequence: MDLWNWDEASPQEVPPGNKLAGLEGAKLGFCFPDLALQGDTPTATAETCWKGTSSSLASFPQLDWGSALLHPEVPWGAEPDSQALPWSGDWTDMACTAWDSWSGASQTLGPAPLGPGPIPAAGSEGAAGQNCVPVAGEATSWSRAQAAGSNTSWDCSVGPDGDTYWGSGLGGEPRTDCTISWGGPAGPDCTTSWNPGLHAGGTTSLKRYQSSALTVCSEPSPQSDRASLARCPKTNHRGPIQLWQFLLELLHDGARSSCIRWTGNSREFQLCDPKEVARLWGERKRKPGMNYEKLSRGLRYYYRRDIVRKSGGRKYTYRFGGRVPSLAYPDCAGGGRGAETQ
# Outline: as §1
# ELF3 = molecular target: T10, ELF3 (Homo sapiens, UniProt P78545 1-371); conditions: protein: recombinant; tags: N-terminal GST; dsDNA, one strand shown
# T10 sequence: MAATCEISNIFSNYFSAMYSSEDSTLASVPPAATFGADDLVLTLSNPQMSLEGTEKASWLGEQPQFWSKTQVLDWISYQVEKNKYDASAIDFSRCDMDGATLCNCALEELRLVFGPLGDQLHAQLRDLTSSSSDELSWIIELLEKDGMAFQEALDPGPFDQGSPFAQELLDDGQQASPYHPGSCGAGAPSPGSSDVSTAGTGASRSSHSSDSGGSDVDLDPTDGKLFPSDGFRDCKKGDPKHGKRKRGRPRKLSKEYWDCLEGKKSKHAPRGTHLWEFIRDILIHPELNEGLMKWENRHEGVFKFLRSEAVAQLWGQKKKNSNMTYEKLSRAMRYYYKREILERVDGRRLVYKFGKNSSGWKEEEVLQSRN
# Outline: as §1
# CRX = CRX (Homo sapiens, UniProt O43186 1-299); conditions: protein: recombinant; tags: N-terminal GST; dsDNA, one strand shown
# Chain of CRX (O43186 whole entry): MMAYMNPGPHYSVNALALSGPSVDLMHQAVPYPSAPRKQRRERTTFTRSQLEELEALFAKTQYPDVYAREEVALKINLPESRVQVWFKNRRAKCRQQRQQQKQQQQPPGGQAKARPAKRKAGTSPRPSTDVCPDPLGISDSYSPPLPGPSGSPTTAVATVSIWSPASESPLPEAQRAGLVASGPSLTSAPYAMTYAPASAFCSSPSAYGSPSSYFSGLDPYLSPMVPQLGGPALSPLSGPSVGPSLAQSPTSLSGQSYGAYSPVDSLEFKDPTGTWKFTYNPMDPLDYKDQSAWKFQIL
# Outline: as §1
# ETV1 = ETV1 (Homo sapiens, UniProt P50549 1-477); conditions: protein: recombinant; tags: N-terminal GST; dsDNA, one strand shown
# Chain of ETV1 (P50549 whole entry): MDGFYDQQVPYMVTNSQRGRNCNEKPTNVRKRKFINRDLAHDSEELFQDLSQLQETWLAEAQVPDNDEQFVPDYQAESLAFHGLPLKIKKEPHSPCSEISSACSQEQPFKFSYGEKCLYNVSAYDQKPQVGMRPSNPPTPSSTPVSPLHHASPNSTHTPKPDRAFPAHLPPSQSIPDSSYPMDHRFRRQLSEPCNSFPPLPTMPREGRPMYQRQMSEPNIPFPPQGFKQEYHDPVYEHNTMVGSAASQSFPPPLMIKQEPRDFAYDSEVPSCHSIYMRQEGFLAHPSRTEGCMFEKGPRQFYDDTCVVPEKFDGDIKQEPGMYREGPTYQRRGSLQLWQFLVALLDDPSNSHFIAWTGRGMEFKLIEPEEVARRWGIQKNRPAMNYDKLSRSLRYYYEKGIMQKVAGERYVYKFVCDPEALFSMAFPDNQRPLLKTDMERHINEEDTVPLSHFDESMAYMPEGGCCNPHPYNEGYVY
# Outline: as §1
sequence,measurement,setting,value
TGAGCT,binding signal,FLI1,"1.15 fold enrichment (6-mer frequency, TF over GST control)"
same,binding signal,ELK1,"1.08 fold enrichment (6-mer frequency, TF over GST control)"
same,binding signal,GABPA,"1.05 fold enrichment (6-mer frequency, TF over GST control)"
same,binding signal,ELF1,"1.02 fold enrichment (6-mer frequency, TF over GST control)"
same,binding signal,EHF,"1.16 fold enrichment (6-mer frequency, TF over GST control)"
same,binding signal,ELK3,"1.05 fold enrichment (6-mer frequency, TF over GST control)"
same,binding signal,FEV,"1.09 fold enrichment (6-mer frequency, TF over GST control)"
same,binding signal,ETV5,"1.07 fold enrichment (6-mer frequency, TF over GST control)"
same,binding signal,HSF1,"1.06 fold enrichment (6-mer frequency, TF over GST control)"
same,binding signal,SPIC,"1.03 fold enrichment (6-mer frequency, TF over GST control)"
same,binding signal,ELF4,"1.1 fold enrichment (6-mer frequency, TF over GST control)"
same,binding signal,ELK4,"1.17 fold enrichment (6-mer frequency, TF over GST control)"
same,binding signal,ETV2,"1.19 fold enrichment (6-mer frequency, TF over GST control)"
same,binding signal,ELF3,"1.23 fold enrichment (6-mer frequency, TF over GST control)"
same,binding signal,CRX,"1.35 fold enrichment (6-mer frequency, TF over GST control)"
same,binding signal,ETV1,"1.09 fold enrichment (6-mer frequency, TF over GST control)"
